Screening data from PubChem.
USP10 inh: inhibitors of human USP10 deubiquitinase. Ubiquitin carboxyl-terminal hydrolase 10 (Homo sapiens), Q14694. purified USP10, Ub-rhodamine fluorescence, 60 min. inhibition, % at 20 µM. hit rate 1.1% among 47,000
USP8 inh: inhibitors of human USP8 deubiquitinase; purified USP8, Ub-rhodamine cleavage fluorescence, 30 min; inhibition, % at 20 µM; hit rate 4.2% among 47,000; AID 1645853, 2021
OTUD3 inh: inhibitors of human OTUD3 deubiquitinase | inhibition, % at 25 µM | OTU domain-containing protein 3 (Homo sapiens), Q5T2D3 | purified OTUD3, Ub-rhodamine fluorescence, 2 h | hit rate 0.7% among 47,000
USP28 inh: inhibitors of human USP28 deubiquitinase | inhibition, % at 25 µM | Ubiquitin carboxyl-terminal hydrolase 28 (Homo sapiens), Q96RU2 | hit rate 3% among 47,000 | purified USP28, Ub-rhodamine cleavage fluorescence, 30 min
UCHL1 block: inhibitors of human UCHL1 deubiquitinase. hit rate 0.2% among 47,000. purified UCHL1, Ub-rhodamine cleavage fluorescence. inhibition, % at 20 µM. AID 1645859, 2021. Ubiquitin carboxyl-terminal hydrolase isozyme L1 (Homo sapiens), P09936
USP7 inh: inhibitors of human USP7 deubiquitinase. purified USP7, Ub-rhodamine cleavage fluorescence. hit rate 0.3% among 47,000. inhibition, % at 20 µM. AID 1645854, 2021. Ubiquitin carboxyl-terminal hydrolase 7 (Homo sapiens), Q93009
Target sequence (Q93009 whole entry, looked up): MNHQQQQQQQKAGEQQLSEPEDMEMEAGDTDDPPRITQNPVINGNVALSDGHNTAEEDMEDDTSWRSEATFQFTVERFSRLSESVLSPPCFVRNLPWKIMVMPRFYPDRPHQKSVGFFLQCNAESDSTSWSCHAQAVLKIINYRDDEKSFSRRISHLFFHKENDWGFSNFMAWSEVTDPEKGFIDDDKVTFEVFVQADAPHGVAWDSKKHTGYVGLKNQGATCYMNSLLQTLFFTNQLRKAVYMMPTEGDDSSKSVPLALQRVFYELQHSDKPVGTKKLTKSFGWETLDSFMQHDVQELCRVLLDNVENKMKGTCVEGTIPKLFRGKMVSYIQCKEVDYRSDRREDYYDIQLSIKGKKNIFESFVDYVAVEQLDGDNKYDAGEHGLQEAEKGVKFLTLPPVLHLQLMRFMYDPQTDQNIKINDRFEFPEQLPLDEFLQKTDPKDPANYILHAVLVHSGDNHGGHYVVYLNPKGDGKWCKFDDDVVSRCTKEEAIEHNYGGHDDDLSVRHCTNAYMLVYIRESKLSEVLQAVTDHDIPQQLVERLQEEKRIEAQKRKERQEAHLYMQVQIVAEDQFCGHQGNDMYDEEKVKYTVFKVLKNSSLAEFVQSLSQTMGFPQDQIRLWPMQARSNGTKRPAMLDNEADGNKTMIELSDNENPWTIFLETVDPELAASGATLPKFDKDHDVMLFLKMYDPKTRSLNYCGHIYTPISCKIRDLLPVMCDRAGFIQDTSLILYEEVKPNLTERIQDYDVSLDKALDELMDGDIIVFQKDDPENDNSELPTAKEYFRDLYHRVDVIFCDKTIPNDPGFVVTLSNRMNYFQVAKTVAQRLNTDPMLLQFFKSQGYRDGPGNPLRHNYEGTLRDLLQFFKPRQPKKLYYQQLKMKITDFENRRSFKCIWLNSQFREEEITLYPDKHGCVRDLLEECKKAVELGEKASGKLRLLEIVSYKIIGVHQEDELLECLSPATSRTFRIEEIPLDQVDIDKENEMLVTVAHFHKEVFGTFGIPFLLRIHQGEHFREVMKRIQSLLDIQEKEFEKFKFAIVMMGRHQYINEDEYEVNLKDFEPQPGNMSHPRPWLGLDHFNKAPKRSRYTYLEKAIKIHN
Active calls of the source: *. Sampled rows, rich in hits. Any-hit rate of the full collection: about 6.8%. Cut-off read from the data, not from the text of the source: active = inhibition above about 30%; inactive = the rest.

Results for Cc1ccccc1-c1noc(-c2cccn(CC(=O)Nc3ccccc3F)c2=O)n1 ?
USP10 inh: -6.5; USP8 inh: 75.7*; OTUD3 inh: -13.4; USP28 inh: -24.0; UCHL1 block: -4.3; USP7 inh: 13.0

How did COc1ccc(C(=O)Nc2ccc3c(c2)C(=O)N(C)c2ccccc2O3)cc1 do in these assays?
USP10 inh: 5.1; USP8 inh: 8.3; OTUD3 inh: 0.3; USP28 inh: 70.6*; UCHL1 block: 4.5; USP7 inh: 6.1

How did COc1ccc(NC(=O)c2ccco2)cc1NC(=O)COc1ccc(Cl)cc1Cl do in these assays?
USP10 inh: 1.1; USP8 inh: 42.5*; OTUD3 inh: -1.5; USP28 inh: -0.1; UCHL1 block: 5.4; USP7 inh: 12.9

Results for Cc1cc(C)nc(SCc2cn3cc(Br)ccc3n2)n1 ?
USP10 inh: 0.4; USP8 inh: 0.1; OTUD3 inh: 4.2; USP28 inh: 21.7; UCHL1 block: 6.4; USP7 inh: 7.1

Results for Cc1cc(C)cc(NC(=O)C2CC(=O)Nc3nc4ccccc4n32)c1 (centres undefined) ?
USP10 inh: 40.4*; USP8 inh: 46.1*; OTUD3 inh: 3.9; USP28 inh: -3.6; UCHL1 block: 1.7; USP7 inh: 11.8

What do the screens show for `O=C(CCCCCn1c(=O)c2sccc2n(CC(=O)c2ccc(Cl)c(Cl)c2)c1=O)NCc1ccc2c(c1)OCO2`?
USP10 inh: 46.1*; USP8 inh: 89.3*; OTUD3 inh: 19.0; USP28 inh: 3.0; UCHL1 block: -1.8; USP7 inh: 13.0

How did COc1ccc(C)cc1NC(=O)C(NS(=O)(=O)c1ccc2c(c1)CCN2C(C)=O)C(C)C (centres undefined) do in these assays?
USP10 inh: -3.3; USP8 inh: 19.3; OTUD3 inh: 10.9; USP28 inh: 13.3; UCHL1 block: 0.6; USP7 inh: 0.3

Results for CCN1CCN(c2ccc(C(=O)O)cc2NS(=O)(=O)c2ccc(C(C)C)cc2)CC1 ?
USP10 inh: 1.3; USP8 inh: 81.4*; OTUD3 inh: 5.9; USP28 inh: 1.8; UCHL1 block: -1.0; USP7 inh: -14.8

How did O=c1ccc(-c2noc(CCC3CCCC3)n2)c[nH]1 do in these assays?
USP10 inh: -2.0; USP8 inh: -1.9; OTUD3 inh: -1.6; USP28 inh: 42.8*; UCHL1 block: -4.6; USP7 inh: -30.6

What do the screens show for `O=C(Nc1ccccc1F)c1ccc2ccc(N3CCN(c4ncccn4)CC3)n2c1`?
USP10 inh: -5.5; USP8 inh: -22.5; OTUD3 inh: -9.2; UCHL1 block: -38.0; USP7 inh: -22.7

What do the screens show for `O=C(NC1=NCCS1)c1cnn(Cc2ccccc2)c1`?
USP10 inh: 2.2; USP8 inh: -0.5; OTUD3 inh: -7.3; USP28 inh: -7.2; UCHL1 block: -2.2; USP7 inh: 1.7

What do the screens show for `Fc1ccc(Cc2nnc(-c3cnc4onc(C5CCCC5)c4c3)o2)cc1`?
USP10 inh: 7.5; USP8 inh: 29.4; OTUD3 inh: 21.3; USP28 inh: 19.1; UCHL1 block: 5.1; USP7 inh: -6.5

How did O=c1[nH]c(C2CCN(S(=O)(=O)c3ccc(S(=O)(=O)NC4CCCC4)cc3)CC2)nc2c1nnn2Cc1cccc(Cl)c1 do in these assays?
USP10 inh: 37.4*; USP8 inh: -11.7; OTUD3 inh: 2.1; USP28 inh: 37.8*; UCHL1 block: 5.9; USP7 inh: 9.9

What do the screens show for `O=C(N[C@@H]1CC[C@@H](Oc2ccccc2)[C@@H](O)[C@@H]1O)c1ccccc1F`?
USP10 inh: 0.2; USP8 inh: 0.2; OTUD3 inh: -7.1; USP28 inh: -16.7; UCHL1 block: -2.9; USP7 inh: -0.2

How did O=C(Nc1cccc(F)c1)c1c(O)c2cnn(Cc3ccccc3)c2[nH]c1=O do in these assays?
USP10 inh: 10.7; USP8 inh: 61.5*; OTUD3 inh: -4.8; USP28 inh: -0.7; UCHL1 block: -4.0; USP7 inh: 1.9

Results for Cc1ccc(Cn2c(C(=O)O)c(CNCCC3=CCCCC3)c3ccccc32)cc1 ?
USP10 inh: 10.1; USP8 inh: 20.7; OTUD3 inh: 3.7; USP28 inh: 39.2*; UCHL1 block: 0.9; USP7 inh: -91.4

Results for Cn1cccc1C(=O)N1CCC2(CC1)COc1ccccc1S(=O)(=O)N(CC1CC1)C2 ?
USP10 inh: -1.5; USP8 inh: 1.4; OTUD3 inh: 4.1; USP28 inh: 5.7; UCHL1 block: 1.3; USP7 inh: 3.7

Results for COCCNC(=O)Cn1nnc(-c2ccc(-c3ccc(OC)cc3)cc2)n1 ?
USP10 inh: 13.4; USP8 inh: 26.5; OTUD3 inh: 11.8; USP28 inh: 10.7; UCHL1 block: 2.8; USP7 inh: 11.5

Results for Cc1cccc(C(=O)Nc2ccccc2Sc2nc3c(c(=O)n(C)c(=O)n3C)n2C)c1 ?
USP10 inh: -2.2; USP8 inh: 18.8; OTUD3 inh: 26.4; USP28 inh: 30.7*; UCHL1 block: 1.6; USP7 inh: -2.3

How did O=C(Nc1nnc2n1CCCS2)c1cc2ccccc2o1 do in these assays?
USP10 inh: 0.5; USP8 inh: -185.4; OTUD3 inh: 4.7; USP28 inh: 50.8*; UCHL1 block: 0.0; USP7 inh: 9.1

What do the screens show for `COc1cc(NC(=O)Cc2ccc3c(c2)OCCO3)c(OC)cc1Cl`?
USP10 inh: 21.0; USP8 inh: 48.8*; OTUD3 inh: 7.5; USP28 inh: 22.1; UCHL1 block: 3.9; USP7 inh: 14.7

Results for COc1ccc([C@H]2NC(=O)O[C@H]2CO)cc1 ?
USP10 inh: 0.0; USP8 inh: 0.6; OTUD3 inh: -2.0; USP28 inh: -5.5; UCHL1 block: -4.2; USP7 inh: 0.1

What do the screens show for `CS(=O)(=O)NC[C@@H]1OC[C@H]2CN(Cc3ccccc3)CC[C@H]21`?
USP10 inh: 3.5; USP8 inh: -65.0; OTUD3 inh: -0.1; USP28 inh: -0.7; UCHL1 block: 0.2; USP7 inh: -1.6

How did COc1ccc(CSc2nc3ccncc3n2CC(=O)Nc2ccc(C)cc2C)cc1 do in these assays?
USP10 inh: 26.5; USP8 inh: 28.2; OTUD3 inh: 33.7*; USP28 inh: 70.2*; UCHL1 block: 4.4; USP7 inh: 13.8

What do the screens show for `Oc1ccc(-c2nc3ccccn3c2NC2CCCC2)cc1`?
USP10 inh: -11.1; USP8 inh: -2.0; OTUD3 inh: -147.7; USP28 inh: 13.9; UCHL1 block: -7.5; USP7 inh: -21.6

What do the screens show for `O=c1ccc(-c2noc(Cc3cccc(C(F)(F)F)c3)n2)c[nH]1`?
USP10 inh: -3.8; USP8 inh: -160.8; OTUD3 inh: -31.1; USP28 inh: 47.9*; UCHL1 block: -17.1; USP7 inh: -20.1
